Source: PubChem BioAssay (National Center for Advancing Translational Sciences (NCATS))
G9a block: inhibitors of human histone lysine methyltransferase G9a | 8.8% of 350,000 active | Q96KQ7 | Potency, µM (top dose mostly 102 µM), most hits filed as inhibitors | G9a H3K9 monomethylation, AlphaScreen, 2 h; note: nearly all actives have a fitted effect of over 75% in size
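Enzyme 20 nM + cpd, 15 min RT; add b-H3K9 pep 500 nM / SAM 20 uM; 2 h RT; anti-H3K9me1 Ab 0.5 ug/mL + SA donor / anti-rabbit acceptor beads 20 ug/mL each, 10 min; AlphaScreen read.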
JMJD2A Tudor inh: inhibitors of human JMJD2A Tudor domain; Potency, µM (series often up to 114 µM), hits mostly inhibitors; O75164; 4.4% of 390,000 active; AlphaScreen JMJD2A-Tudor / H3K4me3 peptide binding; note: nearly all actives have a fitted effect of over 50% in size
HP1b binding inh: HP1-beta chromodomain-methylated histone interaction inhibition. AID 540317. 0.56% of 390,000 active. AlphaScreen HP1-beta / biotin-H3K9me3 peptide binding. Potency, µM (series often up to 114 µM), hits mostly inhibitors; note: nearly all actives have a fitted effect of over 70% in size
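Compound inhibition of the preformed complex between 50 nM HP1-beta and 50 nM biotinylated H3K9me3 peptide was read by AlphaScreen. Buffer was PBS pH 7.4 with 0.01% Tween-20. Incubations ran 30 min at room temperature, with 10 ug/mL donor/acceptor beads.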
L3MBTL1 block: blocks human L3MBTL1; Q9Y468; 0.66% of 230,000 active; AlphaScreen L3MBTL1–H3K9me1 peptide binding; Potency, µM (titrated, usually from 57.1 µM), usual class: inhibitors; note: nearly all actives have a fitted effect of over 60% in size
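AlphaScreen assay: L3MBTL1 (50 nM final) was preincubated 30 min at room temperature with biotinylated H3(1-15)K9me1 peptide (75 nM final), then 30 min with library compounds; streptavidin donor and nickel chelate acceptor beads (10 ug/mL final) added, 30 min dark.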
Sfp PPTase inh: blocks B. subtilis Sfp PPTase activity. Q9F4F7. Biochemical Sfp PPTase activity, qHTS. Potency, µM, hits mostly inhibitors. 3.5% of 310,000 active. AID 1490;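 note: the enzyme is Sfp with the accession as filed and its product quenches rhodamine fluorescence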
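Buffer: 50 mM Hepes-Na pH 7.6, 10 mM MgCl2, 0.01% Nonidet P-40, 0.01% BSA. Enzyme 15 nM, pre-exposed to compound 15 min; substrates then added and fluorescence change tracked over 30 min.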
BAZ2B inh: blocks human BAZ2B | AID 504333 | Potency, µM (top dose mostly 114 µM), most hits filed as inhibitors | 4.4% of 360,000 active | AlphaScreen BAZ2B-H3K14Ac peptide displacement; note: nearly all actives have a fitted effect of over 60% in size
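BAZ2B (50 nM) with biotin-H3(5-23)K14Ac peptide (50 nM) in PBS pH 7.4, 0.01% Tween-20, preformed 30 min, then compound 30 min at room temperature; top concentration 110uM. AlphaScreen streptavidin donor/nickel chelate acceptor beads (10 ug/mL final), 20 min dark, signal read.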
Hits are given with their value; – = inactive; ? = inconclusive; · = no result shown; [ ] = another dose, or the depositor's remark. Rows were chosen to be rich in hits. Some 12% of all compounds tested hit in one or more screens of this group. Calls come from the whole dose curve; as a rule, active = well fitted curve in the direction sought with a large enough effect; inconclusive = small, poorly fitted or top-dose-only effect, or another doubt; inactive = no such curve, though single readings can be large; an effect the other way counts as inactive or inconclusive.

SMILES	G9a block	JMJD2A Tudor inh	HP1b binding inh	L3MBTL1 block	Sfp PPTase inh	BAZ2B inh
Cc1ccc(N2CCN(c3ncccc3[N+](=O)[O-])CC2)c(C)c1	18µM	40µM	?	·	–	28µM
CCN1CCN(C(=O)c2ccc(Sc3ccccc3Cl)c([N+](=O)[O-])c2)CC1	31.6µM	?	–	–	–	–
CC(=O)OCC1OC(C#Cc2ccccc2)C=CC1O (centres undefined)	·	·	·	·	–	·
C=Cc1c(C)/c2[n-]/c1=C\c1[n-]c(c(CC)c1C)/C=c1\[n-]c3c(c1C)C(=O)C(C(=O)[O-])C=3c1[n-]c(c(C)c1CCC(=O)[O-])\C=2.[Cu].[Na+].[Na+] (centres undefined)	?	·	·	·	44.7µM	·
CCCSc1nnc(NC(=O)CSc2sc3c(O)cc(=O)[nH]c3c2C#N)s1	11µM	56µM	–	·	?	40µM
COc1ccccc1NC(=O)N1c2ccccc2Sc2ccccc21	–	–	–	·	·	–
COc1ccc(C(=O)NCC(=O)OC(C(=O)Nc2cc(C(F)(F)F)ccc2Cl)c2ccccc2)cc1OC (centres undefined)	·	–	·	·	·	·
Cc1ccc(NC2c3ncccc3C(=O)N2Cc2ccc(F)cc2)cc1 (centres undefined)	?	–	–	–	–	–
COc1cc(/C=N/N=C2/C(=O)Nc3ccccc32)ccc1O	?	?	–	–	–	?
COc1ccc(C)cc1Nc1n[n+](-c2ccccc2)c(-c2cc([N+](=O)[O-])cc(OC)c2O)s1	31.6µM	?	–	–	22.4µM	?
O=C1CCc2cc(S(=O)(=O)Nc3cccc(Br)c3)ccc2N1	·	–	·	·	·	·
COc1ccc(-c2csc(NC(=O)C3CC(=O)N(Cc4ccccc4)C3)n2)cc1OC (centres undefined)	50.1µM	?	–	·	–	?
CC1(C)Cc2c(c(-c3ccco3)nc3sc4c(NCCCO)ncnc4c23)CO1	·	–	–	·	7.9µM	–
CCOC(=O)C=C(C(=O)OCC)C(=O)OCC	12.6µM	–	?	–	17.8µM	–
O=c1c2cc(N3CCOCC3)ccc2[nH]c(=S)n1CCCN1CCCCCC1	–[12.7 µM]	–	–	–[11.4 µM]	–	–
CCOC(=O)c1ccc(CC(=O)c2ccc(O)c(O)c2O)o1	·	–	?	?	6.31µM	31.6µM
O=C1/C(=C\c2ccco2)SC(=S)N1c1ccc(O)cc1	40µM	?	–	?	16µM	35µM
O=c1cc(-c2ccc(O)cc2)oc2cc(O[C@H]3OC(CO)C(O)C(O)C3O)cc(O)c12 (some centres undefined)	–[2.33 µM]	·	·	·	–	·
O=c1c2cccnc2n(Cc2cccc(F)c2)c(=O)n1Cc1ccc(F)cc1	–	–	–	·	·	–
COc1ccc(-c2cc(C(F)(F)F)nc(SCC(=O)N3CCCCC3C)n2)cc1OC (centres undefined)	–	–	–	·	·	–
c1ccc2c(OCCCCN3CCCC3)cccc2c1	35µM	40µM	?	–	–	56µM
O=Cc1ccc(OC2C=CC(C#Cc3ccccc3)OC2CO)cc1 (centres undefined)	·	·	·	·	–	·
CC(=O)Oc1ccc(N2C(=O)C3C4C=CC(O4)C3C2=O)cc1 (centres undefined)	3.5µM	?	?	–	35µM	–
COC(=O)c1ccccc1NC(=O)CCCS(=O)(=O)c1nc(-c2ccccc2OC)cc(C(F)(F)F)n1	?	–	–	·	·	–
O=C(CNC(=O)c1ccccc1)NCCc1ccc(O)c(O)c1	8.9µM	·	·	·	50µM	–
SMILES	G9a block	JMJD2A Tudor inh	HP1b binding inh	L3MBTL1 block	Sfp PPTase inh	BAZ2B inh
Cc1ccc(C(=O)Nc2cc3c(cc2C)n(C)c(=O)c(=O)n3C)cc1	–	–	–	·	·	–
Cc1[nH]n(-c2ccc(Br)cc2)c(=O)c1C=Nc1ccc(S(=O)(=O)Nc2nccs2)cc1	–	?	–	–	–	?
O=C(Oc1ccc2c(=O)c(Cl)coc2c1)c1ccncc1	35µM	–	–	–	–	?
Cc1ccc(-n2c(-c3cnccn3)n[nH]c2=S)c(Br)c1	17.8µM	15.8µM	–	–	–	–
COc1ccc(N=C2SCC(c3ccc(C)cc3)=NN2CCO)cc1	50.1µM	–	–	–	–	?
COc1ccc(C(=O)N2CCN(c3ccc(C)cc3C)CC2)cc1OC	–	–	–	–	–	–
COc1ccc(NC(=S)NC(=O)/C=C/c2ccco2)cc1	22µM	–	–	·	–	?
C[C@@H]1C[C@H](OC(=O)c2ccccc2O)CC(C)(C)C1	–[21.5 µM]	·	·	·	–	·
CC1(C)Cc2c(c(N3CCOCC3)nc3sc(-c4ccc(C(=O)O)o4)c(N)c23)CO1	?	–	–	?	45µM	?
C=CC[n+]1c(C)csc1Nc1ccc(C(=O)O)cc1	?	–	–	–	–	?
CN(Cc1cccnc1)Cc1c(C(=O)N2CCc3ccccc3C2)nc2ccc(Cl)cn12	50µM	–	–	–	–	–
CCN(CC)CCOC(=O)C(Cc1ccco1)Cc1cccc2ccccc12 (centres undefined)	·	12.6µM	?	·	·	·
CC(Cl)C(=O)NNc1cccc(Cl)n1 (centres undefined)	–	–	–	–	50µM	–
COc1cccc(Cn2c(Oc3cc(C)cc(C)c3)nc3c2c(=O)n(C)c(=O)n3C)c1	?	–	–	·	·	?
CC1=C(C#N)C(=O)N(C2CCS(=O)(=O)C2)C(=O)/C1=C\c1ccc(C)o1 (centres undefined)	20µM	·	·	14µM	13µM	45µM
COCCN(CCOC)S(=O)(=O)c1ccc(C(=O)Nc2nc(C)c(C(C)=O)s2)cc1	–[12.7 µM]	–	–	–	–	–
CSc1ncccc1C(=O)N1CCN(S(=O)(=O)c2ccc(C)cc2)CC1	–	–	–	·	–	–
O=C(/C=C\c1ccco1)Nc1ccc(N2CCN(C(=O)c3ccccc3)CC2)cc1	?	–	–	–	–	71µM
CCOC(=O)c1ccc(NC(=O)c2cnn3c(=O)c4c(n(CC)c23)CCN(Cc2ccc(OC)cc2)C4)cc1	–	–	–	·	·	–
CC1CC(C)(C)NC(=S)N1CCC(=O)N1CCN(c2ccccc2)CC1 (centres undefined)	39.8µM	–	–	–	–	–
CCC(C)n1c(OC)nc2c1c(=O)n(C)c(=O)n2C (centres undefined)	–	11µM	–	–	–	–
CN(C)S(=O)(=O)c1cccc(NC(=S)N/N=C/c2cc(Br)ccc2O)c1	·	28.2µM	–	10µM	–	17.8µM
COC(=O)c1ccc2c(c1O)C(=O)c1ccccc1C2=O	13µM	?	–	·	?	?
